# According to the supplement of paper PMC10515830:
# Counter-ions that a name gives are not always drawn.
# Experiments:
# Details in all cases: 10 µM; exposure time 6 h
# [1] = tested on: Danio rerio larvae (5 dpf); test: difference in excitability vs DMSO (percentage points); higher = more excitable than DMSO
# Summary of the method: (§1)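 Wild-type 5 dpf zebrafish larvae in 96-well plates were given 100 µL egg water containing library compound at 10 µM final for 6 h. After 3 h of exposure, plates at 28.5 ℃ were photographed every 6 s during a 3-h programme of moving lines and 100 ms, 400Hz tones. Z-LaP Tracker (a DeepLabCut model) quantified each behaviour, averaged over 48 larvae per compound. Values are the compound mean minus the DMSO-vehicle control, in percentage points.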
# [2] = tested on: Danio rerio larvae (5 dpf); test: difference in startle response vs DMSO (percentage points); higher = stronger startle than DMSO
# Summary of the method: as §1
# [3] = tested on: Danio rerio larvae (5 dpf); test: difference in activity during first hour vs DMSO (percentage points); higher = more activity than DMSO
# Summary of the method: as §1
# [4] = tested on: Danio rerio larvae (5 dpf); test: difference in habituation to acoustic stimuli vs DMSO (percentage points); higher = more habituation than DMSO
# Summary of the method: as §1
# [5] = tested on: Danio rerio larvae (5 dpf); test: difference in combined optomotor response to red, green and blue moving lines vs DMSO (percentage points); higher = stronger optomotor response than DMSO
# Summary of the method: as §1
Compound,difference in excitability [1],difference in startle response [2],difference in activity during first hour [3],difference in habituation to acoustic stimuli [4],difference [5]
C[C@@H]1C[C@H]2[C@@H]3CCC4=CC(=O)C=C[C@]4(C)[C@@]3(Cl)[C@@H](O)C[C@]2(C)[C@@]1(OC(=O)c1ccco1)C(=O)CCl [Mometasone Furoate],11.9,0.167,1.33,0.89,3.46
C=C1/C(=C\C=C2/CCC[C@]3(C)[C@@H]([C@H](C)CCCC(C)(C)O)CC[C@@H]23)C[C@@H](O)C[C@@H]1O [Calcitriol],7.32,-3.08,-9.65,5.79,-3.39
COc1cc2nc(N3CCN(C(=O)c4ccco4)CC3)nc(N)c2cc1OC [Prazosin (hydrochloride)],20.4,2.07,11.2,-7.66,6.47
C[C@@H]1CCN(C(=O)CC#N)C[C@@H]1N(C)c1ncnc2[nH]ccc12,-2.24,-4.49,-6.58,-6.59,6.98
NS(=O)(=O)c1cc2c(cc1C(F)(F)F)NCNS2(=O)=O [Hydroflumethiazide],2.46,7.8,0.32,-1.14,-2.31
Nc1ccc(S(N)(=O)=O)cc1 [Sulfanilamide],11.8,-3.25,6.97,-1.65,3.13
Nc1nc(=O)c2c([nH]1)NC[C@H](CNc1ccc(C(=O)N[C@@H](CCC(=O)O)C(=O)O)cc1)N2C=O [L-Folinic Acid (calcium salt)],-3.02,-0.777,-9.87,-0.456,-0.774
CC(C)(C)NCC(O)COc1cccc2c1CCC(=O)N2 (stereo not given) [Carteolol (hydrochloride)],4.97,-3.33,6.77,1.1,4.95
COc1cc2c(cc1Cc1cccc(Cl)c1F)c(=O)c(C(=O)O)cn2[C@H](CO)C(C)C [Elvitegravir],4.89,-9.84,6.05,0.943,-4.56
OCCN1CCN(CCCN2c3ccccc3Sc3ccc(C(F)(F)F)cc32)CC1 [Fluphenazine (hydrochloride)],23.3,5.93,15.6,-10.4,-5.63
C[C@@H](O)[C@H]1C(=O)N2C(C(=O)O)=C(S[C@@H]3CN[C@H](C(=O)Nc4cccc(C(=O)O)c4)C3)[C@H](C)[C@H]12 [Ertapenem (sodium salt)],3.87,3.36,14.7,7.59,3.82
CON(C)Cc1ccc(O)c2c1C[C@H]1C[C@H]3[C@H](N(C)C)C(=O)C(C(N)=O)=C(O)[C@@]3(O)C(=O)C1=C2O,-1.28,-2.07,7.53,4.95,0.0321
C=C(CC)C(=O)c1ccc(OCC(=O)O)c(Cl)c1Cl [Ethacrynic Acid],4.29,4.46,19.4,-1.45,6.1
Oc1ncnc2[nH]ncc12 [Allopurinol],0.512,-2.34,-0.131,0.54,1.46
O=NN(CCCl)C(=O)NCCCl [Carmustine],-3.21,2.25,1.68,0.0979,11.5
NCC[C@H](O)C(=O)N[C@@H]1C[C@H](N)[C@@H](O[C@H]2O[C@H](CN)[C@@H](O)[C@H](O)[C@H]2O)[C@H](O)[C@H]1O[C@H]1O[C@H](CO)[C@@H](O)[C@H](N)[C@H]1O [Amikacin],5.08,3.94,10.9,2.17,6.4
Cc1c(-c2ccc(O)cc2)n(Cc2ccc(OCCN3CCCCCC3)cc2)c2ccc(O)cc12 [Bazedoxifene (acetate)],9.87,1.08,-9.97,-5.25,-3.93
Cn1c(=O)c2nc[nH]c2n(C)c1=O [Theophylline],4.49,5.34,8.14,4.58,-0.54
CO[C@H]1C[C@@H]2CC[C@@H](C)[C@@](O)(O2)C(=O)C(=O)N2CCCC[C@H]2C(=O)O[C@H]([C@H](C)C[C@@H]2CC[C@@H](O)[C@H](OC)C2)CC(=O)[C@H](C)/C=C(\C)[C@@H](O)[C@@H](OC)C(=O)[C@H](C)C[C@H](C)/C=C/C=C/C=C/1C [Rapamycin],5.81,-2.33,0.761,-0.387,3.4
CCOc1ccccc1OCCN[C@H](C)Cc1ccc(OC)c(S(N)(=O)=O)c1 [Tamsulosin (hydrochloride)],25.5,3.47,-3.28,1.9,1.52
CCCC(CCC)C(=O)O [Valproic Acid (sodium salt)],1.2,1.47,-1.97,-8.1,3.32
CC/C=C\C/C=C\C/C=C\C/C=C\C/C=C\CCCC(=O)OCC [Eicosapentaenoic Acid ethyl ester],11.7,2.48,-7.19,3.98,7.27
COc1cc(Cc2cnc(N)nc2N)cc(OC)c1OC [Trimethoprim],2.02,3.93,12.5,-7.9,12.7
FC(F)OC(Cl)C(F)(F)F (stereo not given) [Isoflurane],11.1,8.95,-15.9,-1.84,-13
O=c1[nH]c(=O)n([C@H]2C[C@H](O)[C@@H](CO)O2)cc1I [Idoxuridine],6.91,0.604,-3.04,5.55,2.86
CCOC(=O)[C@H](CCc1ccccc1)N[C@@H](C)C(=O)N1CCC[C@H]1C(=O)O [Enalapril (maleate)],0.733,3.17,-0.995,-3.38,7.06
CN/C(=N\CCSCc1nc[nH]c1C)NC#N [Cimetidine],-1.49,2.86,11.1,4.18,8.46
